Screening data (PubChem)
This is one part of a sample in which hits are shown more often than they occur.
Cruzain inh Det = blocks cruzain activity in presence of Triton detergent; 200,000 tested, 0.43% active; P25779; purified cruzain, Z-FR-AMC fluorescence, 0.01% Triton; Potency, µM, for the others: max response, negative = inhibition, most hits filed as inhibitors; AID 1478;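 further: plate controls were neutral wells for no effect and buffer without enzyme for full effect; nearly all actives have a fitted effect of over 40% in size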
Target sequence (P25779 123-467 limits assumed): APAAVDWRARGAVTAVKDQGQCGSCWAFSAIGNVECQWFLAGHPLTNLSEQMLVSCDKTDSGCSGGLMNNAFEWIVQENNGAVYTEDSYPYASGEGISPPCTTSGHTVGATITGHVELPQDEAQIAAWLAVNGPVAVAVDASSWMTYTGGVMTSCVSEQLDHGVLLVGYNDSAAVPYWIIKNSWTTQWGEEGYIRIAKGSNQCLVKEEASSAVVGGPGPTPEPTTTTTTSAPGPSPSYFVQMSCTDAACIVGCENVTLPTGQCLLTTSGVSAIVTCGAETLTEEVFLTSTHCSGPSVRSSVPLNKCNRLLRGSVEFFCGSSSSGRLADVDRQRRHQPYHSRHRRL
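Cysteine protease activity tested under reducing, mildly acidic conditions (100 mM sodium acetate pH 5.5, 5 mM DTT) plus 0.01% Triton X-100. Cruzain 1.5 nM; substrate Z-FR-AMC 2 uM; 15 min compound preincubation at room temperature.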
Cruzain inh noDet = blocks cruzain activity in detergent-free assay. 200,000 tested, 2.3% active. AID 1476. P25779. purified cruzain, Z-FR-AMC fluorescence, no detergent. Potency, µM, for the others: max response, negative = inhibition, usual class: inhibitors;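 further: plate controls were enzyme without inhibitor for no effect and buffer without enzyme for full effect; nearly all actives have a fitted effect of over 40% in size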
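Detergent-free condition (0.00005% Triton X-100) in acetate buffer pH 5.5 with DTT. 1.5 nM enzyme and compound were pre-mixed 15 min, then 2 uM Z-FR-AMC substrate added; reaction progress from fluorescence change between first and third reads (60 s).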
NS1 inh = inhibitors of influenza NS1 protein function | Potency, µM (titrated, usually from 46.1 µM), for the others: at the highest dose activity, positive = more growth | 270,000 tested, 0.4% active | AID 2326; calls by dose curve; further: actives are rising curves; nearly all actives have a fitted effect of over 50% in size
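OD600 was taken as the measure of yeast growth restored by compound in an NS1-expressing S. cerevisiae strain. Cells had been washed out of glucose medium and diluted 1:100 into galactose -URA medium, pH 6.0.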
* marks the source's active call; other numbers are inactive results; ? = inconclusive; . = not tested or not shown. Unless noted, the call rests on the fitted dose curve; in most records, active means well fitted curve in the direction sought with a large enough effect; inconclusive means small, poorly fitted or top-dose-only effect, or another doubt; inactive means no such curve, though single readings can be large; an effect the other way counts as inactive or inconclusive. Potency means the concentration at half of the fitted maximal effect.

SMILES	Cruzain inh Det	Cruzain inh noDet	NS1 inh
CCN(CC)c1ccc(C(=O)OCC(=O)Nc2cc3oc4ccccc4c3cc2OC)cc1	-17%	13µM*	-2%
C=CCOc1ccc2cccc(/C=N/NC(=O)c3cc4cc([N+](=O)[O-])ccc4s3)c2c1	0%	6.3µM*	-1%
Cc1ccc(S(=O)(=O)N(C)Cc2ccc(C(=O)NN=C(CC(C)C)CC(C)C)cc2)cc1	-5%	16%	?
CCOC(=O)/C=C1/N(C)c2ccccc2C1(C)C	.	.	-8%
Cc1cccc(C(=O)Nc2ccccc2C(=O)OCc2c(C)noc2C)c1	-11%	-4%	-35%
Cc1ccc(NC(=O)Cc2ccc(-n3c(C)nc4cccnc43)cc2)c(Cl)c1	8.9µM*	-2%	.
COc1cc(OC)c2c(-c3cccc(-c4ccc(N(C)C)cc4)c3)cc(=O)oc2c1	3%	32µM*	.
Cc1cc(C(=O)CSc2nnc(-c3ccc(Cl)cc3)n2C)c(C)n1CC1CCCO1 (stereo unspecified)	2%	-13%	-3%
CC1=C(C(=O)Nc2ccccc2)C(c2ccco2)C(C#N)=C(SCC(=O)OC(C)C)N1 (stereo unspecified)	-9%	-9%	10%
Cc1cccc(S(=O)(=O)c2c(N)n(/N=C/c3ccccc3)c3nc4ccccc4nc23)c1	1%	4µM*	5%
Cc1ccc(-c2cc(C(=O)OCC(=O)N(C)C3CCS(=O)(=O)C3)c3ccccc3n2)o1 (stereo unspecified)	.	.	15%
Cn1c(=N)c(S(=O)(=O)c2ccc(F)cc2)cc2c(=O)n3ccccc3nc21	32µM*	?	2%
N#C/C(=C\c1cc([N+](=O)[O-])c(N2CCCCC2)cc1N1CCCCC1)c1nn(-c2ccccc2)c(N)c1C#N	5%	7.9µM*	20%
Cc1ccc(-n2nc3ccc(NC(=O)/C=C/c4ccco4)cc3n2)cc1	-7%	16µM*	10%
Nc1c([N+](=O)[O-])cc(-c2cnc[nH]2)cc1[N+](=O)[O-]	.	.	2%
COc1ccc(-c2nn(-c3ccccc3)cc2/C=C/C(=O)OCC(=O)Nc2ccc(C#N)cc2)cc1	-13%	?	6%
COc1ccc(S(=O)(=O)Nc2ccccc2C(=O)NCc2ccco2)cc1Br	?	25µM*	-20%
Cc1cc(OC(C)C(=O)N[C@H](C(=O)O)c2ccccc2)c2c3c(c(=O)oc2c1)CCC3 (stereo partly specified)	.	.	24%
CN(C(=O)c1ccc(C#N)cc1)c1nnc(-c2cnccn2)s1	.	.	-79%
O=C(O)c1cc(-c2ccc3c(c2)OCO3)nc2ccccc12	2%	-6%	-9%
O=C(c1ccc2c(c1)OCCO2)C1CCN(C(=O)c2ccc(F)c(F)c2)CC1	1%	1%	-88%
O=C(Nc1cccc(S(=O)(=O)NC2=NCCCCC2)c1)c1cc(-c2ccccc2Cl)nc2ccccc12	-8%	?	?
O=C(Nc1nc2c(s1)CCCC2)c1ccc(S(=O)(=O)N2CCCc3ccccc32)cc1	-2%	?	2%
COc1ccc(-c2csc(N3C(=N)SCC3=O)n2)cc1	3%	?	5%
O=C(C[C@H]1C(=O)N(Cc2ccccc2)C[C@@H]1Cc1ccccc1)Nc1ccccc1	.	.	-31%
SMILES	Cruzain inh Det	Cruzain inh noDet	NS1 inh
CCOC(=O)CNC(=O)CNC(=O)C(Cc1ccc(N(CCCl)CCCl)cc1)NC(C)=O (stereo unspecified)	.	.	6%
CCCCCC(=O)NCC(C)NC(=O)CCCCC (stereo unspecified)	-1%	13%	-18%
CN1CCN(CCP(=O)(c2ccccc2)c2ccccc2)CC1	-5%	-6%	0%
O=C1C2CCCN2C(c2ccccc2)N1c1ccc(F)cc1 (stereo unspecified)	5%	-12%	7%
COc1ccc(Nc2cnn(-c3nc4ccccc4s3)c(=O)c2Cl)cc1	-12%	-5%	-28%
Cc1ccc(NC(=O)CSc2nnc([C@@H](N)Cc3c[nH]c4ccccc34)o2)c(C)c1	18µM*	16µM*	29%
Cc1ccc2nc(SCc3nc(-c4ccccc4C)no3)[nH]c2c1	-24%	-7%	.
Cc1onc(-c2ccccc2)c1C(=O)NC(=S)NNC(=O)c1cc(-c2ccc(F)cc2)n[nH]1	.	.	4%
COc1ccccc1/C=N/n1c(N)c(S(=O)(=O)c2cccs2)c2nc3ccccc3nc21	4%	7.9µM*	9%
Cc1cccc2sc(NC(=O)C3CCN(S(=O)(=O)c4cc([N+](=O)[O-])ccc4Cl)CC3)nc12	-4%	20µM*	24%
COc1ccc(-c2oc(NC(=O)c3ccc(C)cc3)c(C#N)c2-c2ccc(OC)cc2)cc1	3%	13µM*	11%
CCc1ccc(NC(=O)c2cc3c([nH]c2=O)CC(C)(C)CC3=O)cc1	-1%	2%	.
Nc1c2c(nc3sc4c(c13)CCCC4)CCCCCC2	-17%	25µM*	1%
CCOC(=O)c1sc2ccccc2c1S(=O)(=O)N1CCN(c2cccc(C)c2C)CC1	-2%	13µM*	.
COCCCNC(=O)c1[nH]c2cc(OC)ccc2c1Sc1ccc(C)cc1	1%	26%	.
Cc1cc(C)c(NS(=O)(=O)c2c(C(=O)N3CCOCC3)c(C)n(C)c2C)c(C)c1	.	.	-5%
COc1cc(OC)cc(N2C(=O)N(CC(=O)c3ccc(F)cc3)c3ccccc3S2(=O)=O)c1	0%	?	.
O=C(Nc1ccc2oc(-c3ccc4ccccc4c3)nc2c1)c1ccc2c(c1)OCCO2	-3%	10µM*	-2%
CCOc1nc2cccc(C(=O)OC(C)OC(=O)OC3CCCCC3)c2n1Cc1ccc(-c2ccccc2-c2nn[nH]n2)cc1 (stereo unspecified)	14µM*	?	.
COc1ccc(Nc2oc(-c3ccco3)nc2S(=O)(=O)c2ccc(F)cc2)cc1	-25%	25µM*	?
O=C(NCc1ccccc1F)c1cc2ccccn2n1	1%	-10%	.
Cc1ccc(S(=O)(=O)/N=C(/NC(=S)Nc2ccccc2)c2ccccc2)cc1	-4%	-8%	-1%
CCOCCCN(C(=O)c1snc(C(N)=O)c1N)C(C(=O)NC1CCCC1)c1ccc(O)c(OC)c1 (stereo unspecified)	.	.	18%
Cc1nnsc1C(=O)N1CCCC(N2CCN(c3cccc(C(F)(F)F)c3)CC2)C1 (stereo unspecified)	.	.	-6%
CCN(CCCNC(=O)c1cc2c(=O)[nH]c3ccccc3c2s1)c1ccccc1	-2%	-8%	.
SMILES	Cruzain inh Det	Cruzain inh noDet	NS1 inh
CN1CCN(NC(=O)C2CC2)CC1	-1%	7%	8%
Cc1ccc(C(=O)Oc2ccc(Br)cc2C(=S)N2CCOCC2)cc1	.	.	-53%
O=C1CNC(=S)N1CCOc1ccccc1	.	.	9%
COc1ccc2[nH]c3c(=O)n(CCCCC(=O)N4CCCC4)c(=S)[nH]c3c2c1	-1%	-5%	?
Cc1c(CNC2CCCCCC2)c(C(=O)O)c(C)n1Cc1c(F)cccc1Cl	-4%	9%	.
Cc1nn(-c2ccccc2)c(C)c1/C=N/NC(=O)c1cc(-c2ccc(Br)s2)[nH]n1	-3%	-2%	11%
CC(=O)C1=C(C)NC(SCC(=O)c2ccc(F)cc2)=C(C#N)C1c1ccco1 (stereo unspecified)	-17%	-17%	-68%
CCOC(=O)C1=NN(c2ccccc2)C2(S1)SC(C(C)=O)=C(C)N2c1ccccc1 (stereo unspecified)	-3%	10%	-4%
CCCc1nnc(NC(=O)CCC(=O)NCc2ccccc2)s1	.	.	8%
COc1ccc(C(=O)C(OC(=O)CNC(=O)c2ccco2)c2ccccc2)cc1 (stereo unspecified)	4µM*	3.2µM*	-41%
CCOc1ccc(-c2csc(/C(C#N)=C\c3ccc(O)c([N+](=O)[O-])c3)n2)cc1	-6%	15%	-5%
CCCn1c(SCC(=O)NCCc2ccccc2)nnc1-c1cccnc1	3%	-2%	-11%
